The sample as a whole holds a higher share of hits than the screen did.
Methyltransferases: Primary Screen for Target Class Profiling of Small Molecule Inhibitors of Methyltransferases; purified enzyme, MTase-Glo SAH luminescence; active compounds read low; calls only at 40 µM; AID 1745853, 2022; hit rate 3.9% among 25,000; call rule not given here
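Each enzyme was reacted with SAM and its substrate, with compounds tested once at 40 uM; SAH formed was read by MTase-Glo luminescence.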
Starred values were filed as active, the others as inactive. % is scaled to controls: 0 for no effect and ±100 for the full control effect.

`CCCn1c(=O)c2cc(Cl)ccc2n2c(SCC(=O)NCc3ccccc3)nnc12` gave Methyltransferases inactive.
`Cc1ccc(NC(=O)c2cc3n(n2)CC(C)(C(=O)NC2CCCCC2)N(C)C3=O)c(C)c1` (centres undefined) gave Methyltransferases inactive.
Screening Cc1ccc(CN2C(=O)c3cc(-c4ccco4)nn3CC2(C)C(=O)NC2CCCCCC2)cc1 (centres undefined) returned Methyltransferases inactive.
For O=C(Nc1ccc(Cl)cc1)c1nc(Nc2ccccc2)c2ccccc2n1 the results were Methyltransferases inactive.
O=C(CSc1nnc2n(Cc3ccc(F)cc3)c(=O)c3ccccc3n12)NC1CCCCC1 was read as Methyltransferases inactive.
`Nc1nccc(Oc2ccc(NC(=O)c3c[nH]cc(-c4ccc(F)cc4)c3=O)cc2F)c1Cl` gave Methyltransferases active.
`CCOCCCNC(=O)C1c2c(n(C)c3ccccc23)SCC(=O)N1c1ccc(CC)cc1` (centres undefined) gave Methyltransferases inactive.
Screening O=C(CCc1nnc2n(Cc3ccc(F)cc3)c(=O)c3ccccc3n12)NCc1ccc(F)cc1 returned Methyltransferases inactive.
Screening CCN(CC)CCNC(=O)CCc1nnc2n(Cc3ccc(Cl)cc3)c(=O)c3ccccc3n12 returned Methyltransferases active.
`O=C(Nc1ccccc1Br)N1Cc2c(sc3c2CCCC3)-n2cccc2C1c1ccccc1` (centres undefined) gave Methyltransferases inactive.
CCCCN1C(=O)c2ccccc2C(C(=O)NC2CC2)C12CCCCC2 (centres undefined) was read as Methyltransferases inactive.
For CC1CCN(C(c2ccc(F)cc2)c2ccc(C(C)C(=O)O)cc2-c2ccc(C(F)(F)F)cc2)CC1 (centres undefined) the results were Methyltransferases active.
`Cc1ccc(C)c(N2CCN(CCN3C(=O)c4ccc(-c5ccco5)n4CC3(C)C(=O)NC3CCCC3)CC2)c1` (centres undefined) gave Methyltransferases inactive.
CC1(C)[C@@H](O)CC[C@]2(C)[C@H]3CC=C4[C@@H]5C[C@](C)(C(=O)O)CC[C@]5(C)CC[C@@]4(C)[C@]3(C)CC[C@@H]12 was read as Methyltransferases active.
O=C(NC1CCCC1)c1ccc(OC2CCN(CCCC(F)(F)F)CC2)c(Cl)c1 was read as Methyltransferases inactive.
COc1ccc(CCN2C(=O)c3cc4ccccc4n3CC2(C)C(=O)NCCC(C)C)c(OC)c1 (centres undefined) was read as Methyltransferases inactive.
CCCn1c(=O)c2ccccc2n2c(=O)n(CC(=O)NCc3ccc(Cl)cc3)nc12 was read as Methyltransferases inactive.
`COc1ccccc1NC(=O)c1sc(=S)n2c1[nH]c(=O)c1ccc(Cl)cc12` gave Methyltransferases inactive.
CC1(C(=O)NC2CCCCCC2)Cn2c(cc3sccc32)C(=O)N1Cc1ccc2c(c1)OCO2 (centres undefined) was read as Methyltransferases inactive.
For NCc1ccc(Nc2ncc(F)c(Nc3ccccc3)n2)cc1 the results were Methyltransferases inactive.
Screening Cc1cc2c(cc3n2CC(C)(C(=O)NC2CCCCCCC2)N(Cc2ccccc2F)C3=O)o1 (centres undefined) returned Methyltransferases inactive.
Cc1nc(Nc2ncc(C(=O)Nc3c(C)cccc3Cl)s2)cc(N2CCN(CCO)CC2)n1 was read as Methyltransferases active.
C=C1C(=O)O[C@@H]2[C@H]1[C@H](O)C[C@]1(C)[C@@H](O)CC=C(C)[C@@H]21 was read as Methyltransferases inactive.
For OC[C@H]1O[C@@H](OCCc2ccc(O)cc2)[C@H](O)[C@@H](O)[C@@H]1O the results were Methyltransferases inactive.
`CC(C)n1c(=O)c2ccc(C(=O)NC3CCCCC3)cc2n2c(=O)n(CC(=O)c3ccccc3)nc12` gave Methyltransferases inactive.
`Cn1c(=O)c2ccc(C(=O)NC3CCCCC3)cc2n2c(=O)n(CC(=O)NC3CCCC3)nc12` gave Methyltransferases inactive.
CC(CN1C(=O)c2cc3ccccc3n2CC1(C)C(=O)NC1CCCCC1)c1ccccc1 (centres undefined) was read as Methyltransferases inactive.
O=C(NCc1ccc(Oc2ccccc2)cc1)c1nc(-c2cc(Br)c(O)c(Br)c2)no1 was read as Methyltransferases active.
For COc1cc(/C=C(\C#N)C(=O)Nc2nnc(C(F)(F)F)s2)ccc1OCc1ccc(C(F)(F)F)cc1C(F)(F)F the results were Methyltransferases inactive.
Nc1nonc1-c1nc2cnccc2n1C1CCCCC1 was read as Methyltransferases active.
Screening CC(C)Cn1c(=O)c2cc(F)ccc2n2c(SCC(=O)NC3CCCCC3)nnc12 returned Methyltransferases inactive.
Screening COc1cc2c(Nc3ccc(NC(=O)c4ccccc4)cc3)ncnc2cc1OCCCN1CCOCC1 returned Methyltransferases inactive.
`COC(=O)C1=CO[C@@H](O[C@@H]2O[C@H](CO[C@@H]3O[C@H](COC(=O)/C=C/c4ccc(O)cc4)[C@@H](O)[C@H](O)[C@H]3O)[C@@H](O)[C@H](O)[C@H]2O)[C@@H]2C(CO)=CC[C@H]12` gave Methyltransferases inactive.
